Test results from PubChem BioAssay (Tox21).
Inconclusive results are not listed. Activity calls are given as the source filed them. Unless noted, calls come from the whole dose curve.

Key:
[1] = Nuclear factor erythroid 2-related factor 2/antioxidant responsive element (Nrf2/ARE) small molecule agonists: qHTS cell viability counter screen in human keratinocytes (AID 1919968; active = well fitted curve in the direction sought with a large enough effect in the repeat runs; an effect the other way counts as inactive or inconclusive; note: nearly all actives have a fitted effect of over 55% in size)
Procedure, shortened: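 Fluorescence read-out from CellTiter-Fluor after 1 h at 37 C. Wells held HaCaT-derived ARE-luciferase reporter cells (1,500/well) treated 23 h with DMSO-dissolved compounds. Run in the same wells as the luciferase agonist read.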

[2] = Nuclear factor erythroid 2-related factor 2/antioxidant responsive element (Nrf2/ARE) small molecule agonists: luciferase reporter gene qHTS assay in human keratinocytes (AID 1919969); note: nearly all actives have a fitted effect of over 35% in size
[3] = target: Gonadotropin-releasing hormone receptor (Homo sapiens) (UniProt P30968); assay: Human gonadotropin-releasing hormone receptor (GnRHR) small molecule agonists, calcium flux assay in GnRHR-HEK293 cells (AID 1920063); note: nearly all actives have a fitted effect of over 35% in size
Procedure, shortened: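 Calcium-dye fluorescence, Ex/Em=480/540, recorded every 1 sec over 3 min after compound addition to GnRHR-HEK293 cells. Cells had been seeded 18 hours earlier and dye-loaded for 1 hour at 37 C. Fifteen concentrations, triplicates.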

[4] = target: KiSS-1 receptor (Homo sapiens) (UniProt Q969F8); assay: Human kisspeptin (KISS1R) small molecule agonists, calcium flux assay in KISS1R-HEK293 cells (AID 1920064; active = well fitted curve in the direction sought with a large enough effect in the repeat runs; an effect the other way counts as inactive or inconclusive)
Procedure, shortened: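 Calcium flux read-out: kinetic fluorescence at Ex/Em=480/540, 1 s intervals over 3 min, after pin-tool compound addition to dye-loaded KISS1R-HEK293 cells. Fifteen concentrations, triplicates.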

[5] = G protein-coupled receptor (GPCR) small molecule agonists, calcium flux assay: HEK293 wild type cell line counter screen (AID 1920065)
Procedure, shortened: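 Agonist mode; 18 h seeding at 37 C, 1 h dye load at 37 C; compounds pinned from DMSO, ATP as positive control; kinetic fluorescence 480/540 nm, 3 min, 1 s reads; 15 concentrations, triplicate.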

[6] = p53 small molecule agonists, cell-based qHTS assay with human liver microsomes (AID 1963577);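 note: p53 response element beta-lactamase reporter cells with liver microsomes plus NADPH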
Procedure, shortened: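 p53RE-bla cells; 5 h settle, 37 C/5% CO2; cpd + HLM 0.5 mg/mL + NADPH 0.5 mg/mL (final); 16 h 37 C; LiveBLAzer 2 h RT dark; fluorescence readout.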

[7] = p53 small molecule agonists, cell-based qHTS assay with rat liver microsomes (AID 1963578)
Procedure, shortened: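 Rat liver microsome activation: microsomes 0.5 mg/mL, NADPH 0.5 mg/mL final; p53RE-bla cells, 16 h 37 C; LiveBLAzer readout, 2 h RT dark.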

[8] = p53 small molecule agonists, cell-based qHTS assay with human liver microsomes: qHTS cell viability counter screen (AID 1963579); note: nearly all actives have a fitted effect of over 45% in size
Procedure, shortened: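 Luminescent CellTiter-Glo read-out, 30 min at room temperature, gauged cytotoxicity in p53RE-bla cells exposed 16 h at 37 C to DMSO-dissolved compounds with metabolic activation by human liver microsomes and NADPH, each 0.5 mg/mL final.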

[9] = p53 small molecule agonists, cell-based qHTS assay with rat liver microsomes: qHTS cell viability counter screen (AID 1963580); note: nearly all actives have a fitted effect of over 45% in size
Procedure, shortened: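 Counter screen for cytotoxicity under metabolic activation: rat liver microsomes and NADPH, 0.5 mg/mL final each, added with compounds to p53RE-bla HCT-116 cells; 16 h at 37 C, then ATP luminescence read.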

[10] = p53 small molecule agonists, cell-based qHTS assay: qHTS cell viability counter screen (AID 1963581); note: nearly all actives have a fitted effect of over 45% in size
Procedure, shortened: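 Cytotoxicity read-out: ATP-based luminescence (CellTiter-Glo, 30 min RT) measured in the same wells as the p53 reporter assay, HCT-116 p53RE-bla cells, 16 h compound exposure at 37 C.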

[11] = p53 small molecule agonists, cell-based qHTS assay (AID 1963582; active = well fitted activation curve with a large enough effect in the signal ratio in the repeat runs, not every such curve was filed as active; the % refers to the signal ratio)
Procedure, shortened: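 Fluorescence intensity read-out of a beta-lactamase reporter under a p53 response element. Cells were exposed to DMSO-dissolved compounds for 16 h at 37 C, then developed with FRET substrate for 2 h at RT.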

[12] = target: 5-hydroxytryptamine receptor 2A (Homo sapiens) (UniProt P28223); assay: 5-hydroxytryptamine receptor 2A (HTR2A) small molecule agonists, cell-based qHTS assay (AID 1963587); note: nearly all actives have a fitted effect of over 30% in size
Procedure, shortened: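 HTR2A-CHO cells, plated 18 h at 37 C/5% CO2, dye-loaded 1 h at 37 C; compounds in DMSO added by pin tool (agonist mode). Intracellular calcium flux read as kinetic fluorescence on FDSS over 2 min at 1 s intervals.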

[13] = target: Muscarinic acetylcholine receptor M1 (Homo sapiens) (UniProt P11229); assay: Cholinergic receptor muscarinic 1 (CHRM1) small molecule antagonists, cell-based qHTS assay (AID 1963588); note: nearly all actives have a fitted effect of over 40% in size
Procedure, shortened: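 Compounds were tested at 15 concentrations in three independent runs. Dye-loaded CHRM1-CHO cells were exposed 5 min at room temperature before stimulation by acetylcholine added at 50nM. Intracellular calcium was read kinetically on FDSS for 3 min.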

[14] = cAMP Responsive Elements (CRE) small molecule agonists, cell-based qHTS assay (AID 1963590)
Procedure, shortened: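 Beta-lactamase reporter readout: LiveBLAzer B/G FRET substrate, 2 h at room temperature, added after 3 h compound treatment of CRE-bla HEK 293T cells at 37 C/5% CO2.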

[15] = cAMP Responsive Elements (CRE) small molecule antagonists, cell-based qHTS assay (AID 1963591; active = well fitted inhibition curve with a large enough effect in the signal ratio in the repeat runs, not every such curve was filed as active; the % refers to the signal ratio)
Procedure, shortened: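 HEK293T CRE-bla; 18 h preincubation; compound pin-transfer; NKH477 0.25 uM final, 3 h, 37 C; LiveBLAzer FRET substrate 2 h RT.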

[16] = target: Beta-2 adrenergic receptor (Homo sapiens) (UniProt P07550); assay: Adrenergic beta2 receptor (ADRB2) small molecule antagonists, cell-based qHTS assay (AID 1963592); note: series mostly up to about 92 µM; nearly all actives have a fitted effect of over 50% in size
Procedure, shortened: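 Assay format: CHO-ADRB2 cells, 18-20hr seeding at 37C/5% CO2, then compound plus 1nM isoproterenol agonist mix for 0.5hr RT. Homogeneous time-resolved fluorescence cAMP detection after 1hr, expressed as 665/615 nm ratio.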

[17] = target: D(2) dopamine receptor (Homo sapiens) (UniProt P14416); assay: Dopamine D2 receptor (DRD2) small molecule agonists, cell-based qHTS assay (AID 1963594); note: nearly all actives have a fitted effect of over 35% in size
Procedure, shortened: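 HEK293 cells stably expressing DRD2 were cultured 24 h at 37 C, then given Ro20-1724 (0.1 mM final) and compounds for 10 min at room temperature. NKH477 (200nM) was then added for 30 min. cAMP was read by HTRF.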

[18] = target: D(2) dopamine receptor (Homo sapiens) (UniProt P14416); assay: Dopamine D2 receptor (DRD2) small molecule antagonists, cell-based qHTS assay (AID 1963595; active = well fitted inhibition curve with a large enough effect in the signal ratio in the repeat runs, with a control signal flat; the % refers to the signal ratio)
Procedure, shortened: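 Antagonist mode in DRD2-HEK293 cells: after compound addition with 0.1 mM Ro20-1724, cells received quinpirole (12 nM) and NKH477 (200 nM) for 30 min at room temperature; HTRF cAMP read after 1 h detection.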

[19] = target: Muscarinic acetylcholine receptor M1 (Homo sapiens) (UniProt P11229); assay: Cholinergic receptor muscarinic 1 (CHRM1) small molecule agonists, cell-based qHTS assay (AID 1963589); note: nearly all actives have a fitted effect of over 35% in size
Procedure, shortened: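 Calcium flux read-out: kinetic fluorescence at 1 sec intervals after pin-tool compound addition to dye-loaded CHRM1-CHO cells (human M1). Agonist mode; 15 concentrations tested in triplicate independent runs.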

[20] = target: Beta-2 adrenergic receptor (Homo sapiens) (UniProt P07550); assay: Adrenergic beta2 receptor (ADRB2) small molecule agonists, cell-based qHTS assay (AID 1963593);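 note: CHO cells stably overexpressing human ADRB2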
Procedure, shortened: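 CHO cells stably over-expressing ADRB2 were plated overnight at 37C, then dosed with compounds plus a stimulation mix containing 100uM IBMX and 25uM Ro-20-1724 for 0.5hr at room temperature. cAMP was measured by HTRF competition, 1hr.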
% is set by controls: 0 for no effect and ±100 for the full control effect.

Sequence of 5-hydroxytryptamine receptor 2A (Homo sapiens) (P28223 whole entry, looked up): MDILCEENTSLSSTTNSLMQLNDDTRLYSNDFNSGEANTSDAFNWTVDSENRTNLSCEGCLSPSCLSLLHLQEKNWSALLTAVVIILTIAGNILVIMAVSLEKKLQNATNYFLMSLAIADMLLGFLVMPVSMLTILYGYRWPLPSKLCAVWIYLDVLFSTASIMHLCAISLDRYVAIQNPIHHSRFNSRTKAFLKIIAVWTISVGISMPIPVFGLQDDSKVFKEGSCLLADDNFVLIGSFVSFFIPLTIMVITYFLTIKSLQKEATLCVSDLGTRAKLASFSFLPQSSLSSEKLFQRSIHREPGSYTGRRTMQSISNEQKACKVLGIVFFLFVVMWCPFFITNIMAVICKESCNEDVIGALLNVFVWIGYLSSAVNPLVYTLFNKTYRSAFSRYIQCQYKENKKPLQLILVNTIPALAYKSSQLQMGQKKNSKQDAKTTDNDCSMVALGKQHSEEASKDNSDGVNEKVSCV
Sequence of KiSS-1 receptor (Homo sapiens) (Q969F8 whole entry, looked up): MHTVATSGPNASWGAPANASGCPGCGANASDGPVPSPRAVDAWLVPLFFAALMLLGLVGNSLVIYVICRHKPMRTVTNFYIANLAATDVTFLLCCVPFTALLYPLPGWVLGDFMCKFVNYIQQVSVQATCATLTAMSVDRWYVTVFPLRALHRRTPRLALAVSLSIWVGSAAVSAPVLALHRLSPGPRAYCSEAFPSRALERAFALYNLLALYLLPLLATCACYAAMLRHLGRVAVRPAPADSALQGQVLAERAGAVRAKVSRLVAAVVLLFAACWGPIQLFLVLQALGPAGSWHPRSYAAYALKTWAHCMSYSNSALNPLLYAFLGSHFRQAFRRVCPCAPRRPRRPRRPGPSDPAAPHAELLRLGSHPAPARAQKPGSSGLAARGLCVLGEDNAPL
Sequence of Muscarinic acetylcholine receptor M1 (Homo sapiens) (P11229 whole entry, looked up): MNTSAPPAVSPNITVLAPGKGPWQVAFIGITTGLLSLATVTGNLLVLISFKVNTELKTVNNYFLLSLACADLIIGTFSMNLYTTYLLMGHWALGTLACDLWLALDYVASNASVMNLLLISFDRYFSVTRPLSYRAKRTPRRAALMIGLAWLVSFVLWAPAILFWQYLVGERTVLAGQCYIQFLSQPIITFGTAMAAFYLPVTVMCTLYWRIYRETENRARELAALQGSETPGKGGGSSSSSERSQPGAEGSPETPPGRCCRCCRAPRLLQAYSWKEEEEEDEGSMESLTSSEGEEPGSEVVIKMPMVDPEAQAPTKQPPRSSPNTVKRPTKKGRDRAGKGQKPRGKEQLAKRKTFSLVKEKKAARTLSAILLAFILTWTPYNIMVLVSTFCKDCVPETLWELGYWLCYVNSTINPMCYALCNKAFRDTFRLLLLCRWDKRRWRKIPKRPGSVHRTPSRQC
Sequence of Beta-2 adrenergic receptor (Homo sapiens) (P07550 whole entry, looked up): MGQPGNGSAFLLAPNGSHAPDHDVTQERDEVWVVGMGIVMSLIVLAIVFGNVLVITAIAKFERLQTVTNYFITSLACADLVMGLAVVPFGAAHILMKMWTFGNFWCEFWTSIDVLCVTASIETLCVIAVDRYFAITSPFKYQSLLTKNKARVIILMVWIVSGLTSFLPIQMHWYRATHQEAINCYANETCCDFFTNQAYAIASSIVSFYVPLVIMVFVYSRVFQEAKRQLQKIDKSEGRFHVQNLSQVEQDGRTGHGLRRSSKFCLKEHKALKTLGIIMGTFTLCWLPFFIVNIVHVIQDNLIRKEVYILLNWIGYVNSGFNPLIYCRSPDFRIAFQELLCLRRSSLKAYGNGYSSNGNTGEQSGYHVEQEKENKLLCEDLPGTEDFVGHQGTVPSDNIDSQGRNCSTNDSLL
Sequence of Gonadotropin-releasing hormone receptor (Homo sapiens) (P30968 whole entry, looked up): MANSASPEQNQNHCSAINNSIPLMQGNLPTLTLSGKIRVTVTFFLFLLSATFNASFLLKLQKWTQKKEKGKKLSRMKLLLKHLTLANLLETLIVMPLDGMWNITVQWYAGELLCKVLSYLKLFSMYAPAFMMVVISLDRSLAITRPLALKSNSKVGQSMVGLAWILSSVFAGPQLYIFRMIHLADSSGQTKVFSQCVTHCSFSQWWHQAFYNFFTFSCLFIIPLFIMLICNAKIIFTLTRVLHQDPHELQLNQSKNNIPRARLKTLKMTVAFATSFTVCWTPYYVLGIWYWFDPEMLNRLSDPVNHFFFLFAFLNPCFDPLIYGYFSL
Sequence of D(2) dopamine receptor (Homo sapiens) (P14416 whole entry, looked up): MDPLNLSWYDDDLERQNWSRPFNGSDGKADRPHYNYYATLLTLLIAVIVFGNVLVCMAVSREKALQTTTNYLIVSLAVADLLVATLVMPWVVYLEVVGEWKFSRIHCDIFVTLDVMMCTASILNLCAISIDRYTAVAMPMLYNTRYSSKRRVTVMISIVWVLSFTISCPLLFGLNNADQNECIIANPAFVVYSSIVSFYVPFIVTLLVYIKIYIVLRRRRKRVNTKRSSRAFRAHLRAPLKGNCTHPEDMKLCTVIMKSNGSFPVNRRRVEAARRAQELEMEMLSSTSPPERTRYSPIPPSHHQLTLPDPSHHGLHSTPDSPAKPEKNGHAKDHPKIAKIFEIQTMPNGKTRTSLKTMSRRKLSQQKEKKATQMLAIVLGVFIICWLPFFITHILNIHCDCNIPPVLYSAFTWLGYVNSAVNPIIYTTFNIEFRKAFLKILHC

CC(C)=CCC/C(C)=C\C#N
inactive: Potency [1] | Potency [2] | Potency [3] | outcome [4] | outcome [5] | Potency [6] | Potency [7] | Potency [8] | Potency [9] | Potency [10] | Potency [11] | Potency [12] | Potency [13] | Potency [14] | Potency [15] | Potency [16] | Potency [17] | Potency [18]

CC(=O)Nc1ccc(C)c(Cl)c1
inactive: Potency [1] | Potency [2] | Potency [3] | outcome [4] | outcome [5] | Potency [6] | Potency [7] | Potency [8] | Potency [9] | Potency [10] | Potency [11] | Potency [12] | Potency [13] | Potency [19] | Potency [14] | Potency [15] | Potency [17] | Potency [18]

N#Cc1c(F)cccc1F
inactive: Potency [1] | Potency [2] | Potency [3] | outcome [4] | outcome [5] | Potency [6] | Potency [7] | Potency [8] | Potency [9] | Potency [10] | Potency [11] | Potency [13] | Potency [19] | Potency [14] | Potency [15] | Potency [16] | Potency [20] | Potency [17] | Potency [18]

COc1ccc(C(C)=O)cc1
inactive: Potency [1] | Potency [2] | Potency [3] | outcome [4] | outcome [5] | Potency [6] | Potency [7] | Potency [8] | Potency [9] | Potency [10] | Potency [11] | Potency [12] | Potency [19] | Potency [14] | Potency [15] | Potency [16] | Potency [20] | Potency [17] | Potency [18]

O=C(CCCCC(=O)Nc1c(I)cc(I)c(C(=O)O)c1I)Nc1c(I)cc(I)c(C(=O)O)c1I
inactive: Potency [1] | Potency [2] | Potency [3] | outcome [4] | outcome [5] | Potency [6] | Potency [7] | Potency [8] | Potency [9] | Potency [10] | Potency [11] | Potency [12] | Potency [13] | Potency [19] | Potency [15] | Potency [16] | Potency [17] | Potency [18]

COc1ccc(C(=O)N2CCN(CC(=O)N3CCOCC3)CC2)cc1
inactive: Potency [1] | Potency [2] | Potency [3] | outcome [4] | outcome [5] | Potency [6] | Potency [7] | Potency [8] | Potency [9] | Potency [10] | Potency [11] | Potency [13] | Potency [19] | Potency [14] | Potency [15] | Potency [16] | Potency [20] | Potency [17]

CNc1c2c(nn1C)CCCC2
inactive: Potency [1] | Potency [2] | Potency [3] | outcome [4] | outcome [5] | Potency [6] | Potency [7] | Potency [8] | Potency [9] | Potency [10] | Potency [11] | Potency [12] | Potency [19] | Potency [14] | Potency [15] | Potency [16] | Potency [17] | Potency [18]

O=c1[nH]c(=O)c2[nH]c(=O)[nH]c2[nH]1
inactive: activity change, negative = cytotoxicity [1] 13.3% [at 8.39 µM] | activity, positive = activation [2] 2.42% [at 8.39 µM] | activity change [3] -0.425% [at 5.22 µM, active compounds read high] | activation [4] -0.365% [at 6.97 µM] | activation [5] 1.57% [at 5.23 µM] | activation [6] -6.75% [at 5.99 µM] | activation [7] 1.18% [at 5.99 µM] | activity change, negative = cytotoxicity [8] -5.03% [at 5.99 µM] | activity change, negative = cytotoxicity [9] -22.6% [at 5.99 µM] | activity change, negative = cytotoxicity [10] -12.2% [at 5.99 µM] | activation [11] 1.49% [at 5.99 µM] | activation [12] -9.75% [at 7.02 µM] | activity, negative = inhibition [13] 3.65% [at 5.58 µM] | activation [19] -0.246% [at 6.97 µM] | activation [14] 1.51% [at 8.39 µM] | activity change, negative = inhibition [16] -4.56% [at 8.39 µM] | activation [17] 0.309% [at 8.39 µM] | activity change, negative = inhibition [18] -2.53% [at 8.38 µM]

CCN(O)CC
inactive: Potency [1] | Potency [2] | Potency [3] | outcome [4] | outcome [5] | Potency [6] | Potency [7] | Potency [8] | Potency [9] | Potency [10] | Potency [11] | Potency [13] | Potency [19] | Potency [14] | Potency [15] | Potency [16] | Potency [20] | Potency [17]

[O-][n+]1cccc(/C(Cl)=N/OC[C@@H](O)CN2CCCCC2)c1
inactive: Potency [1] | Potency [2] | Potency [3] | outcome [4] | outcome [5] | Potency [6] | Potency [7] | Potency [8] | Potency [9] | Potency [10] | Potency [11] | Potency [12] | Potency [19] | Potency [14] | Potency [15] | Potency [16] | Potency [18]

COc1cc(C(=O)OC(COCCC(C)C)CN2CCOCC2)cc(OC)c1OC (centres undefined)
inactive: Potency [1] | Potency [2] | Potency [3] | outcome [4] | outcome [5] | Potency [6] | Potency [7] | Potency [8] | Potency [9] | Potency [10] | Potency [11] | Potency [12] | Potency [13] | Potency [19] | Potency [17] | Potency [18]

O=C(NCCO[N+](=O)[O-])c1cccnc1
inactive: Potency [1] | Potency [2] | Potency [3] | outcome [4] | outcome [5] | Potency [6] | Potency [7] | Potency [8] | Potency [9] | Potency [10] | Potency [11] | Potency [13] | Potency [19] | Potency [14] | Potency [15] | Potency [16] | Potency [20] | Potency [17] | Potency [18]

Cc1ccc(CCn2c3c(c4cc(Cl)ccc42)CN(C)CC3)cn1
inactive: Potency [1] | Potency [2] | Potency [3] | outcome [4] | outcome [5] | Potency [6] | Potency [7] | Potency [8] | Potency [9] | Potency [10] | Potency [11] | Potency [12] | Potency [13] | Potency [14] | Potency [15] | Potency [16] | Potency [17] | Potency [18]
